Measurements reported in PubChem BioAssay AID2401 (Southern Research Specialized Biocontainment Screening …, 2010).
The campaign covered roughly 2,200 compounds. About 530 (24%) were called active.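 How the source made its calls: active means inhibition above a set limit at one or more concentrations of the dose series; inactive means inhibition under that limit at every dose.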 Only a sample is shown. Entries with a potency or affinity are not part of this list.

experiment: nmpC-GFP reporter counter-screen in S. Typhimurium, dose response, counter-screen for PhoP regulon inhibitor project, Salmonella Typhimurium, GFP fluorescence (AID 2401); conditions: 4 h; series mostly up to 150 µM;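 further: S. typhimurium with Mg-insensitive nmpC-GFP reporter grown at 10 µM Mg2+; drop in reporter fluorescence reflects general culture growth inhibition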

SMILES | outcome
CCCCn1c(SCC(=O)Nc2nnc(CC)s2)nc2c1c(=O)n(C)c(=O)n2C | inactive
Cc1ccc(OCC(=O)N2CCN(S(=O)(=O)c3ccccc3)CC2)c([N+](=O)[O-])n1 | inactive
O=C(CSc1nnc(-c2ccc(Br)cc2)o1)Nc1cccc2ccccc12 | inactive
COc1ccc(CCN2CC3=C(C2=O)C(c2ccccc2)NC(=O)N3C)cc1OC (centres undefined) | inactive
COc1ccc(C2=Nc3nc(-c4ccccc4)cn3C(c3ccc(OC)cc3)C2)cc1 (centres undefined) | inactive
CC(C)CC(=O)N/C(N)=N/c1nc2ccccc2s1 | inactive
O=C1NC(=Nc2ccccc2)/C(=C/c2ccco2)S1 | inactive
O=C(CNC(=O)OCc1ccccc1)NCC(=O)N1CCCC1C(=O)OCc1ccccc1 (centres undefined) | inactive
CC(NC(=O)CSc1nc2c(cc1C#N)CN(C)CC2)c1ccccc1 (centres undefined) | inactive
CCCn1c(N)c(C(=O)COC(=O)c2c(C)noc2C)c(=O)n(C)c1=O | inactive
CC(CO)(CO)NCc1ccc(-c2ccccc2)cc1 | inactive
COc1ccc2c(c1)C1C=CCC1C(c1cc3c(cc1Br)OCO3)N2 (centres undefined) | inactive
O=C1CCCc2c1cc(C(=O)NCc1ccco1)c(=O)n2-c1ccc(Cl)cc1 | inactive
CCOc1ccccc1Nc1nc2ccccc2n2cnnc12 | inactive
O=C(CCN1CCCCC1)NCC1OCCc2ccccc21 (centres undefined) | inactive
O=C(CCN1CCc2ccccc2C(c2ccccc2)C1)c1ccc2c(c1)OCCO2 (centres undefined) | inactive
c1ccc(Cn2nnc3c(NCc4ccc5c(c4)OCO5)nc(C4CC4)nc32)cc1 | inactive
FC(F)Oc1ccc(NC(=S)NCc2nc3ccccc3[nH]2)cc1 | inactive
O=C1C2CCCN2c2ccc(S(=O)(=O)N3CCOCC3)cc2N1Cc1ccccc1F (centres undefined) | inactive
CCOc1cc(S(=O)(=O)N2CCN(CC)CC2)ccc1Cl | inactive
c1ccc(-n2cnc3cc(NCc4ccncc4)ccc32)cc1 | inactive
CCCCn1c(/N=C/c2ccccc2NS(=O)(=O)c2ccc(C)cc2)nc2ccccc21 | inactive
CCN(CC)C(=O)CP(=O)(c1ccccc1)c1ccccc1 | inactive
O=c1[nH]c(CSc2nnc(NCCCN3CCOCC3)s2)nc2cc(Cl)ccc12 | inactive
O=C(CSCc1cccc(CSCC(=O)Nc2ccc3ccccc3c2)n1)Nc1ccc2ccccc2c1 | inactive
CCN(CC)S(=O)(=O)c1ccc2c(c1)nc(SCC(=O)N1CCOCC1)n2-c1ccccc1OC | inactive
CCCc1cc(-c2nc(N)ncc2-c2ccc3c(c2)OCCCO3)c(O)cc1OC | inactive
c1ccc(CNc2nc(N3CCN(Cc4ccccc4)CC3)nc3ccccc23)cc1 | inactive
O=S(=O)(c1ccc(S(=O)(=O)N2CCN(C/C=C/c3ccccc3)CC2)cc1)N1CCCC1 | inactive
